M1 PAM – human CHRM1 positive allosteric modulation | hit rate 0.088% among 360,000 | AID 588819 | CHO-K1 hM1, Fluo-8 calcium fluorescence, ACh EC20; 0% = ACh EC20, 100% = maximal ACh | P11229 | activation, % at 3 µM; in the data active = activation above about 19%, passing the limit was not always enough
Target sequence (P11229 whole entry, looked up): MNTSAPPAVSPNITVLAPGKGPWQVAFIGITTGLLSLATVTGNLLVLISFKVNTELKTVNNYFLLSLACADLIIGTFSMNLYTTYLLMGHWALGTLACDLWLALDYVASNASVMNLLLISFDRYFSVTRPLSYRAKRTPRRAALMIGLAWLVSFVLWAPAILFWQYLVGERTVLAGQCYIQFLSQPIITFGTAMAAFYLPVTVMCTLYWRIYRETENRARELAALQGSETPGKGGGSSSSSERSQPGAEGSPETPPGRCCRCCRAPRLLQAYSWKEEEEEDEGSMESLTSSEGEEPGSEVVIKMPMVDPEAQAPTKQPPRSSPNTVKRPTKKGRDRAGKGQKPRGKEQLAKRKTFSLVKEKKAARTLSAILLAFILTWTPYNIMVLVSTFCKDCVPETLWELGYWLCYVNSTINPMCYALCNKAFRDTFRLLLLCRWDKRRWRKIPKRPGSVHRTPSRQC
CHO-K1 Ca ag – counter-screen for M1 agonists: effect in parental CHO-K1 cells; Fluo-8 calcium fluorescence; scaled to maximal ATP response, vehicle zero; activation, % at 3 µM; hit rate 0.48% among 360,000; AID 602248; in the data active = activation above about 15%;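 also: untransfected CHO-K1 host cells lacking M1 receptor as counterscreen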
M1 PAM parental – M1 PAM counterscreen hit in parental CHO-K1 cells. ATP EC20, Fluo-8 calcium fluorescence; 0% at ATP EC20, 100% at ATP max. activation, % at 3 µM. hit rate 0.02% among 360,000;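 active = activation above the run cutoff, the mean activation of all test compounds plus 3 SD, cut at about 40% in these data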;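 also: peak over basal fluorescence ratio in a 140 s read after ATP addition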
M1 antag – blocks human M1 muscarinic receptor. P11229. inhibition, % at 3 µM. hit rate 1.3% among 360,000. CHO-K1 hM1, Fluo-8 calcium fluorescence, ACh EC80 antagonist. AID 588852;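 active = percent inhibition above its own plate's cutoff, namely the mean of that plate's compound wells plus 3 SD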;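 also: peak over basal fluorescence ratio during 140 s after agonist addition; 0% = ACh EC80 plus DMSO and 100% = DMSO alone without agonist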
CHO-K1 Ca antag – counter-screen for M1 antagonists: effect in parental CHO-K1 cells; inhibition, % at 3 µM; AID 602250; hit rate 0.6% among 360,000; ATP-induced calcium, Fluo-8 fluorescence;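 active = inhibition above a per-plate cutoff, the plate's mean sample inhibition plus 3 SD, cut at about 24% in these data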;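 also: 0% = DMSO plus EC80 ATP and 100% = DMSO alone without ATP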
CHRM1 agonist – human M1 muscarinic receptor agonism. hit rate 0.33% among 360,000. activation, % at 3 µM. CHO-K1 hM1, Fluo-8 calcium fluorescence, agonist mode; 0% DMSO, 100% acetylcholine EC100. AID 588814. P11229;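 active = activation above the run's mean compound activation plus 3 SD, cut at about 16% in these data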;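 also: peak over basal fluorescence ratio within a 140 s kinetic read after compound addition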
Starred values were filed as active, the others as inactive; nt = no result given. Most compounds without a hit are left out; they make up all but 2.3% or so of the library.

SMILES	M1 PAM	CHO-K1 Ca ag	M1 PAM parental	M1 antag	CHO-K1 Ca antag	CHRM1 agonist
COc1ccc(CN2C[C@]3(CO)O[C@@H](CO)C[C@@H]3S2(=O)=O)cc1	11	1	16	-14	-18	-4
COCCNCC(=O)N1c2ccccc2Sc2ccccc21	-29	0	-8	90*	0	-9
O=C(c1noc2c1CCCC2)N1CCC(CO)(Cc2ccccc2Cl)CC1	4	3	18	-6	-7	-4
COc1ccc(/C=C2\CCCC3C2=NN(C(=O)c2scnc2C)C3c2ccc(OC)c(OC)c2)cc1OC (stereo not drawn)	10	19*	17	-19	-1	-4
CCN(CC)S(=O)(=O)c1ccc(O)c(NC(=O)c2cc(-c3cc(OC)c(OC)c(OC)c3)nc3ccccc23)c1	-16	2	-3	29*	-6	-2
O=C(Nc1cccnc1)c1cn(-c2ccccc2)nc1-c1cccs1	-9	5	5	6	-5	-1
CCCS(=O)(=O)NC(=O)C1(C)CCCN(C(=O)Cc2ccc3ccccc3c2)C1 (stereo not drawn)	6	0	-10	-3	6	1
COc1ccc(N(C)S(=O)(=O)c2cccc(C(=O)NCC(c3cccs3)N(C)C)c2)cc1 (stereo not drawn)	-26	1	-1	52*	13	-7
COc1cccc(CN(C)C(=O)c2cccc(S(=O)(=O)NCc3ccccc3)c2)c1OC	6	4	10	-13	1	1
COc1ccc(C(=O)C2CCN(C(=S)NCCc3ccc(OC)c(OC)c3)CC2)cc1	-18	18*	1	3	-6	-3
CCN1CCN(CCCNC(=O)c2ccc(NC(=O)C3=C(C)OCCS3)cc2)CC1	5	0	13	-6	-4	-4
COc1ccc2c(c1)OC[C@H]1[C@H]2N2C(=O)c3cc(C)ccc3NC(=O)[C@@]2(C)[C@H]1c1ccccc1	-7	1	26	17	-27	-4
CS(=O)(=O)c1ccc(C(=O)Nc2ccc(N3CCCC3)cc2)c(Cl)c1	8	0	0	0	-3	-12
CC(C)(C)NC(=O)CN(CCc1ccccc1)C(=O)c1csnn1	2	0	-14	3	2	-2
COc1ccccc1C(CNC(=O)c1cccc(S(=O)(=O)N2c3ccccc3CC2C)c1)N(C)C (stereo not drawn)	-26	1	11	99*	-25	-8
CCCN(CCC)C(=O)C1CCCN(S(=O)(=O)c2ccc3c(c2)oc(=O)n3C)C1 (stereo not drawn)	0	0	0	-6	-9	-5
O=C(NCC1CCCO1)C1CCN(C2CCN(CCCC3CCCC3)CC2)CC1 (stereo not drawn)	9	0	7	-3	4	-11
CCc1sc(C(=O)Nc2ncccc2C)cc1C	10	0	7	-10	-6	-2
CCOc1ccc2c(c1)C(N(CCN1CCOCC1)C(=O)Nc1ccccc1)CC(C)(C)O2 (stereo not drawn)	5	1	18	-11	-10	-3
c1ccc(COc2ccc(CN3CCN(c4ccccn4)CC3)cc2)cc1	-22	0	-5	32*	17	-6
COc1ccccc1-c1nnc(Nc2nc3c(OC)cccc3s2)o1	13	1	18	-2	-1	-3
CCN(CC(=O)NCc1cccs1)C(=O)/C=C/c1cc(OC)ccc1OC	-4	0	-22	2	24*	-2
CC1CN(c2nc3c(c(=O)n(Cc4ccc(Cl)cc4)c(=O)n3C)n2C)CC(C)O1 (stereo not drawn)	6	0	-8	-1	28*	-5
Cc1cccc(-c2noc(CCCC(=O)NC3CCCCC3)n2)c1	1	7	12	-5	-13	-4
O=C(Nc1ccncc1Cl)c1ccncc1	0	1	9	9	-4	-1
SMILES	M1 PAM	CHO-K1 Ca ag	M1 PAM parental	M1 antag	CHO-K1 Ca antag	CHRM1 agonist
c1ccc(-c2nnc(N3CCN(c4ccccn4)CC3)c3ccccc23)cc1	-18	2	-7	48*	21	-3
O=S1(=O)N=C(N2CCc3ccccc3C2)c2ccccc21	-16	1	-3	36*	2	-5
Cc1ccc(C2(c3ccc(C)cc3)CC2C(=O)Nc2ccc([N+](=O)[O-])cc2O)cc1 (stereo not drawn)	-20	9	0	25*	18	3
O=C(Nc1nc(-c2ccccc2)cs1)c1ccccc1NS(=O)(=O)c1ccc(F)cc1	-23	14	-12	42*	32*	0
O=C(O)c1ccc(COc2ccc3ccccc3c2/C=C2/NC(=O)N(c3ccccc3)C2=O)cc1	-2	0	11	17	-1	-5
CC(=O)Nc1ccc(NC(=O)C2CCCN2S(=O)(=O)c2cccc3nsnc23)cc1 (stereo not drawn)	9	19*	5	-5	2	-2
c1ccc(COc2ccc(OCCCNC3CCCC3)cc2)cc1	-23	6	18	29*	1	3
CN(/N=C/c1ccc(O)cc1O)c1nc(-c2ccccc2)cc(-c2ccccc2)n1	5	0	22	-9	-11	-8
CC1CCCCN1CCNC(=O)c1cc2c(-c3ccccc3F)nn(C)c2s1 (stereo not drawn)	0	1	-1	1	0	-6
CCCNCCC(c1ccco1)c1ccccc1OC (stereo not drawn)	-26	0	11	41*	1	-7
Cc1ccc(F)c(S(=O)(=O)NC(=O)C2(C)CCN2C(=O)Cc2ccccc2)c1 (stereo not drawn)	8	0	30	-12	3	-2
COC(=O)Nc1ccc(S(=O)(=O)N2CCCC(C(=O)NC3CCS(=O)(=O)C3)C2)cc1 (stereo not drawn)	6	0	-9	-14	5	-4
Cc1ccc(-c2csc(N3CCC(C(N)=O)CC3)n2)cc1	11	1	10	-6	3	0
Cc1cc(C)nc(NS(=O)(=O)c2ccc(NC(=O)Cc3ccccc3)cc2)n1	-12	5	-10	15	24*	-4
CCOC(=O)c1c(NC(=O)C2CCCO2)sc(C)c1C (stereo not drawn)	-19	-1	3	47*	-6	-5
O=C(NC1CC2CCC(C1)N2C(=O)NCc1ccccc1)C1CC1 (stereo not drawn)	-17	0	-7	37*	13	-6
CCNC(=O)C1(C)CCCN(C(=O)c2ccc3c(c2)C(C)(C)CCC3(C)C)C1 (stereo not drawn)	4	2	-17	-17	3	-7
O=C(COC(=O)CCc1nc2ccccc2c(=O)[nH]1)Nc1ccccc1Cl	4	2	17	-8	-8	-4
COC(=O)C1CCN(C(c2ccc(OC)c(OC)c2)c2sc3nc(C)nn3c2O)CC1 (stereo not drawn)	-8	5	20	36*	8	1
CCOC(=O)/C(=N\Nc1ccccc1)P(=O)(c1ccccc1)c1ccccc1	20	0	6	-19	-3	2

Assay outcomes as filed in PubChem BioAssay.
